GalR3 antagonist: human GalR3 antagonism. O60755. HEK293 GalR3-CNG cAMP membrane potential fluorescence; galR3 body fused to GalR1 C-terminus. inhibition, % at 3 µM. 0.44% of 360,000 active. AID 651719;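 active = inhibition above the screen-wide average plus 3 SD, cut at about 13% in these data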;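 note: forskolin and galanin both at EC90 stimulate the cells; cAMP rise reported by CNG channel membrane potential dye signal; 0% = forskolin plus galanin with DMSO and 100% = forskolin alone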
SRC1 inh: inhibits human SRC1 coactivator. HEK293 GAL4-SRC1 luciferase reporter, luminescence. inhibition, % at 3.6 µM. 0.12% of 360,000 active. AID 588354;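 active = inhibition above the campaign mean plus 3 SD, with each screening campaign given its own cutoff, cut at about 60% in these data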;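 note: 0% = DMSO treated cells and 100% = gossypol at 36 µM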
NR5A2 inv ag: inverse agonists of human LRH-1 (NR5A2) | 0.13% of 360,000 active | inhibition, % at 3.6 µM | AID 602396 | HEK293T StAR-luciferase reporter, LRH-1 transfected, 24 h;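 active = inhibition above the mean inhibition of all tested compounds plus 3 SD, cut at about 73% in these data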;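 note: 0% = DMSO wells and 100% = reporter-only cells lacking LRH-1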
Target sequence (O00482 whole entry, looked up): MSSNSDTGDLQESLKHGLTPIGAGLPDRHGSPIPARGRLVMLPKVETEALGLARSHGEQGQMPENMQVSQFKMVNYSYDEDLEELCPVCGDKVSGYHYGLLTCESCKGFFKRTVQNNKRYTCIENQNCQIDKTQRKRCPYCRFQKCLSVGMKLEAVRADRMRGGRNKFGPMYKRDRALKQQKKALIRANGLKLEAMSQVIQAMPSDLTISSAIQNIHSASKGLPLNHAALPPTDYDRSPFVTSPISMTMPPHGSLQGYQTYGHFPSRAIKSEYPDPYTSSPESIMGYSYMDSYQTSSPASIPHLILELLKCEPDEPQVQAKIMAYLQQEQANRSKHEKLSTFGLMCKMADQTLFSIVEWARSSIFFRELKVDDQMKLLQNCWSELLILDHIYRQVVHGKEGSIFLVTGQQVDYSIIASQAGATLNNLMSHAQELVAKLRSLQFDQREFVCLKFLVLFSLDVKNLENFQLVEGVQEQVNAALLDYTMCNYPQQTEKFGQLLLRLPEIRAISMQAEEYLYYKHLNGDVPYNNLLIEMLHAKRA
COUP-TFII inh: NR2F2 (human) inhibition, primary screen; HEK293T NGFI-A luciferase reporter, luminescence; inhibition, % at 8.6 µM; 0.7% of 370,000 active; AID 686940;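 active = inhibition above a per-plate cutoff, mean inhibition of test wells between control levels plus 3 SD, cut at about 38% in these data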;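 note: cells cotransfected with COUP-TFII expression vector driving the NGFI-A reporter; 0% = median of COUP-TF2 test wells and 100% = reporter-only cells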
SRC2 inh: human SRC2 (NCOA2) inhibition; Q15596; HEK293 GAL4-SRC2 luciferase reporter, luminescence; inhibition, % at 9 µM; 0.17% of 370,000 active; AID 651957;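 active = inhibition above the mean inhibition of all tested compounds plus 3 SD, set per campaign, cut at about 52% in these data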;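 note: 0% = DMSO treated cells and 100% = cells given Gossypol at 36 µM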
SRC3 inh: inhibits human SRC3 coactivator | HEK293 GAL4-SRC3 luciferase reporter, luminescence | Q9Y6Q9 | inhibition, % at 3.6 µM | 0.17% of 360,000 active;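 active = inhibition above a per-campaign cutoff, the mean of all compounds plus 3 SD, cut at about 60% in these data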;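 note: 0% = DMSO-treated cells and 100% = gossypol-treated cells at 36 µM; higher means less SRC3-driven luciferase light from the GAL4 reporter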
VP16 Luc counter: inhibits VP16 reporter, flagging COUP-TFII antagonist hits. 25% of 2,500 active. inhibition, % at 8.5 µM. shares compounds with COUP-TFII inh. HEK293 Gal4-VP16 luciferase reporter, luminescence; in the data active = inhibition above about 13%
NR2F2 inh conf: confirmation of human COUP-TFII (NR2F2) inhibitors; shares compounds with COUP-TFII inh; HEK293 NGFI-A luciferase reporter, luminescence; inhibition, % at 8.5 µM; 45% of 2,500 active; AID 687008;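 active = mean inhibition over three repeats above a set limit taken from the earlier primary screen, cut at about 38% in these data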;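 note: 100% = cells given the luciferase reporter alone without the COUP-TF2 vector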
Active calls of the source: *; i = inactive; . = not tested or not shown. Sampled rows, rich in hits. Any-hit rate of the full collection: about 1.1%.

SMILES	GalR3 antagonist	SRC1 inh	NR5A2 inv ag	COUP-TFII inh	SRC2 inh	SRC3 inh	VP16 Luc counter	NR2F2 inh conf
Cn1cc(S(=O)(=O)N2CCc3ccccc32)cc1C(=O)NC(C)(C)C	.	16.6	30.5	59.3*	20.3	20.4	4.8	45.2*
Cc1ccc(S(=O)(=O)N(C)c2ccc(OCC(=O)Nc3nc4ccccc4s3)cc2)cc1	-8.4	-3.0	-0.4	38.5*	8.8	5.2	4.9	27.5
Oc1cccc2cc(Nc3ccccc3)cnc12	-4.4	57.0	89.8*	54.9*	14.2	69.2*	-9.4	46.2*
COc1ccc(CC(=O)Nc2cccc(-c3nnc(-c4cccc(C)c4)o3)c2)cc1OC	3.0	-4.0	-6.7	53.3*	13.9	-6.6	-20.0	10.9
C=CC(=O)N1C/C(=C/c2ccccc2)C(=O)/C(=C\c2ccccc2)C1	-5.8	i	70.2	98.1*	67.3*	-164.0	71.3*	101.1*
Cc1c(CCC(=O)O)c(=O)oc2cc3oc4c(c3cc12)CCCC4	-7.9	-20.4	14.0	42.4*	64.0*	13.8	58.8*	50.4*
COc1ccc(/C=C/C(=O)Nc2ccccc2C(=O)O)cc1OC	-4.0	38.4	36.6	59.6*	33.6	49.0	-17.2	35.3
CCCCCCCCN1CCS(=O)(=O)N(Cc2ccccc2)C(C(=O)OC)C1 (configuration not stated)	.	.	.	5.0	19.4	.	.	.
O=C(CN(C(=O)OCC1c2ccccc2-c2ccccc21)[C@@H](Cc1ccccc1)C(=O)O)OCc1ccc(C(=O)NCc2ccccc2)cc1	.	.	.	-5.0	-8.9	.	.	.
Cn1ccnc1C(=O)O[C@@H]1CCC[C@@]2(C(=O)N(Cc3ccccc3)c3ccccc32)[C@H]1NC(=O)CCc1ccccc1	.	.	.	-13.6	-4.9	.	.	.
O=[N+]([O-])c1ccc(OCCCN2CCC(C(O)(c3ccccc3)c3ccccc3)CC2)c(Cl)c1	.	.	.	-46.0	-0.1	.	.	.
CC(C)(C)C1CCc2c(sc(NC(=O)CSc3ncn[nH]3)c2C#N)C1 (configuration not stated)	-3.2	15.0	-1.0	-3.6	6.4	1.9	.	.
Clc1cccc(CNc2nc(-c3ccccn3)nnc2-c2ccccc2)c1	.	.	.	38.4*	.	.	0.5	-33.8
Cc1ccc(-n2c(SCC(=O)Nc3ccccc3-c3ccccc3)nnc2-c2ccccc2)cc1	.	.	.	1.1	-3.8	.	.	.
O=C(COC(=O)c1cc(S(=O)(=O)N2CCOCC2)ccc1F)Nc1ccc2c(c1)OCO2	0.3	-10.3	6.5	-17.9	-24.7	-1.1	.	.
O=C(N/N=C\c1ccc(-c2ccc([N+](=O)[O-])cc2)o1)c1ccc2c(c1)OCO2	-9.3	-25.4	10.3	1.3	0.9	-5.1	.	.
Cc1cccnc1NC(=O)C1CCN(S(=O)(=O)c2c(C)noc2/C=C/c2ccco2)CC1	0.2	3.5	25.5	19.8	-17.9	-2.9	.	.
CCCCC[n+]1cccc2c3ccccc3ccc21	-2.4	51.3	78.1*	64.2*	-28.6	56.6	16.1*	59.9*
C=CCN1[C@H](Cc2ccccc2)COc2cc(N3CCSCC3)ccc2S1(=O)=O	.	.	.	20.1	24.0	.	.	.
O=S(=O)(NCc1cn2ccsc2n1)c1ccc(Oc2ccccc2)cc1	0.8	28.3	44.3	41.6*	20.5	27.6	8.9	29.5
CCCc1nc2c(=O)n(C)c(=O)nc-2n(C)n1	-3.5	86.6*	88.8*	67.8*	66.5*	90.0*	37.4*	60.4*
COc1ccc(OC)c(Nc2nc(-c3sc(NC(=O)C(C)(C)C)nc3C)cs2)c1	-8.3	11.4	29.1	30.7	-23.7	-12.9	.	.
Cc1ccc(-c2nc(-c3ccccn3)no2)cc1	0.2	50.7	42.5	71.8*	74.9*	57.3	60.3*	78.5*
Cc1ccc(-n2c(SCC(=O)Nc3ccc(Oc4ccccc4)cc3)nnc2-c2ccco2)cc1	.	.	.	0.8	-1.8	.	.	.
CCOC(=O)Cn1cc(CN2CCS(=O)(=O)N(Cc3ccc(C)cc3)C(C(=O)OC)C2)nn1 (configuration not stated)	.	.	.	-23.2	-1.4	.	.	.
SMILES	GalR3 antagonist	SRC1 inh	NR5A2 inv ag	COUP-TFII inh	SRC2 inh	SRC3 inh	VP16 Luc counter	NR2F2 inh conf
O=C(N/N=C/c1ccc([N+](=O)[O-])s1)c1ccccc1	-8.3	8.9	24.8	37.9*	45.8	27.2	31.1*	29.0
COC(=O)[C@H]1C[C@]2(C(/C=C(\C)CCC=C(C)C)S(=O)(=O)c3ccccc3)c3ccccc3N[C@H]2N1 (some centres not stated)	.	.	.	8.2	.	.	.	.
Cc1ccc(C(=O)Nc2sc(C)c(-c3ccccc3)c2C(N)=O)cc1[N+](=O)[O-]	-3.7	51.4	42.8	56.3*	49.1	60.2	26.7*	84.2*
Cc1nc(N2CCN(Cc3ccc(Cl)cc3)CC2)c2oc3ccccc3c2n1	-2.3	-26.0	13.0	26.5	-0.6	9.2	.	.
Cc1cc(=O)n2c3c(c4c(cc13)c(CN(C)C)cc(=O)n4C)OC2	-6.2	-13.3	15.1	78.2*	58.0*	-3.8	-6.9	-1.1
CC1(C(=O)Nc2ccc3[nH]ncc3c2)CCN1C(=O)Cc1ccc(-c2ccccc2)cc1 (configuration not stated)	-5.8	1.9	-6.8	46.8*	24.8	-11.2	1.6	22.0
CCN(CC)c1ccc(Nc2nc(N3CCOCC3)c3ccccc3n2)cc1	-5.6	12.9	34.2	59.7*	29.3	36.9	7.6	43.0*
COc1cc(C2CC(=O)c3c([nH]c(C(=O)OCCOC(C)C)c3C)C2)cc(OC)c1OC (configuration not stated)	1.9	21.3	42.1	75.6*	23.2	28.1	0.1	34.6
O=C(Nc1ccccc1)n1ccc2ccc(-c3ccc4cc[nH]c4c3)cc21	.	.	.	-38.5	-16.1	.	.	.
CN(Cc1ccc(OCC(O)CN2CCCCC2)cc1)Cc1ccnc2ccccc12 (configuration not stated)	-8.9	15.5	24.8	59.4*	19.9	12.1	8.2	44.4*
CC(COc1cc(F)cc(F)c1)CN1CCC(C(O)(c2ccccc2)c2ccccc2)CC1 (configuration not stated)	.	.	.	-2.8	9.2	.	.	.
O=C(NC1CCCCN(Cc2cccc(C(F)(F)F)c2)C1=O)c1cccc(C(F)(F)F)c1 (configuration not stated)	.	.	.	-1.9	3.4	.	.	.
CN1/C(=C\C(=O)C[n+]2ccc3ccccc3c2)C(C)(C)c2ccccc21	-7.5	16.4	60.6	78.8*	4.4	51.1	16.8*	52.0*
COc1cccc(C2=Nn3c(nnc3-c3ccccc3O)SC2)c1	-3.5	6.6	11.1	-8.6	-3.8	12.4	.	.

Compound activity from PubChem.
